Data published in PubChem BioAssay (NCATS).
Results filed as inconclusive are left out. Active and inactive are the calls of the source. Calls follow the shape of the dose curve; as a rule, active = well fitted inhibition curve with a large enough effect; inconclusive = small, poorly fitted or top-dose-only effect; inactive = no such curve, though single readings can be large or run the other way.

assay: qHTS assay to identify inhibitors of the type 1 interferon - major histocompatibility complex class I in skeletal muscle: Counter screen cell viability and HiBit confirmation (AID 1347412); details: iHSKM muscle cells + IFN-b, HiBiT or CellTiter-Glo, 24 h; HiBiT; also: nearly all actives have a fitted effect of over 60% in size
Excerpt: Assay Submitter (PI): Travis B. Kinder Ph.D. & James Inglese Ph.D. Assay Development and Screening Technology Laboratory (ADST) National Center for Advancing Translational Sciences (NCATS), Rockville, MD National Institute of Health (NIH), Bethesda, Maryland Idiopathic inflammatory myopathies, collectively referred to as myositis, are a group of rare autoimmune diseases characterized by skeletal muscle inflammation, weakness, and usually accompanied by systemic pathologies of the skin, lungs, or vasculature. Current immunosuppressive therapies and glucocorticoids are often not curative and are accompanied by harsh side effects, especially in children with juvenile myositis. We initiated a drug repurposing and development program to identify more targeted, less toxic therapeutics to treat myositis. Although its cause is not known, muscle from a subset of patients have an abundance of the inflammatory type 1 interferon (IFN) and a down-stream product major histocompatibility complex class I (MHC class I), which are both thought to contribute to damage and weakness. We conducted quantitative high throughput screening on 6,576 compounds (4,679 unique) through a series of cell-based assays to identify those that inhibit the IFN-stimulated expression of MHC class I in muscle precursor cells (myoblasts). The compound identification and evaluation strategy utilized a primary screen with reporter-tagged MHC class I in genome-engineered myoblasts, ATP content counter screen for viability, HLA-ABC immunofluorescence secondary screen, and HLA-B RT-qPCR tertiary screen. The primary screen utilized CRISPR/Cas9 genome-engineering of immortalized human myoblasts, C25cl48, where a pro-luminescent reporter HiBit was fused to the C-terminus of endogenous MHC class I allele HLA-B*08:01 (HLA-B HiBit myoblasts). HiBit is an 11 amino acid fragment of NanoLuc luminescent reporter (Promega Corporation), and when complexed to the larger LgBit fragment, the reconstituted enzyme produces light in the presence of furimazine substrate (Schwinn et al., 2018). Briefly, HLA-B HiBit myoblasts were plated into 1536-well plates, treated with 4.0 ng/ml human IFN-beta and 650 inhibitory compounds identified from primary screening in a 12-point, 1:3 titration with a high final concentration of 46 uM. Compounds were pinned into duplicate plates, with one for HiBit confirmation and one for ATP content viability assay. After 24 hrs of treatment, cells were assayed by either Nano-Glo HiBiT Lytic Detection System (Promega) or CellTiter Glo (Promega), and luminescence measured by a ViewLux 1430 Ultra HTS (Perkin Elmer). References: Schwinn MK, Machleidt T, Zimmerman K, Eggers CT, Dixon AS, Hurst R, Hall MP, Encell LP, Binkowski BF, Wood K V. 2018. CRISPR-Mediated Tagging of Endogenous Proteins with a Luminescent Peptide. ACS Chem Biol 13:467-474. doi:10.1021/acschembio.7b00549
PROTOCOL TABLE (as described by Inglese et al., 2007) SEQUENCE No. (e.g., 1, 2, 3, etc.); […] (e.g., Cells, Incubation, Reagent, etc.); VALUE; DESCRIPTION 1a; Cells; 5 uL; Use a Multidrop Combi (Thermo Scientific) to seed 300 cells/well into 16 Greiner 1536 well white/solid bottom, high base, TC plates in 5 ul/well of iHSKM growth medium (GM) without dexamethasone into columns 1+2. Add metal lids with gas-exchange holes 1b; Cells; 5 uL; Use a Multidrop Combi (Thermo Scientific) to seed 300 cells/well into 16 Greiner 1536 well white/solid bottom, high base, TC plates in 5 ul/well of iHSKM GM without dexamethasone + 4 ng/ml IFN-b into columns 3 - 48. Add metal lids with gas-exchange holes 2; Incubate; 1 hr; Incubate at 37 C, 5% CO2, 95% RH 3; Compounds; 23 nl; Use Pin Tool (Wako) to transfer DMSO control, 92 uM final digitonin cytotoxic control, ruxolitinib IFN-b inhibitor control [High Concentration = 80 uM final, 16-pt, 1:2 in duplicate], and library compounds in DMSO. […]
% is scaled to controls: 0 for no effect and ±100 for the full control effect; potency is read from the fitted curve at half-maximal effect.

Row | SMILES | Potency
1 | C=CC(=O)Nc1cccc(C)c1Nc1ncc2cc(-c3c(Cl)c(OC)cc(OC)c3Cl)ccc2n1 | 15.7 µM (active)
2 | COc1cc(F)ccc1-c1ncnc(Nc2cccc(CS(C)(=N)=O)c2)n1 (stereo unspecified) | 0.991 µM (active)
3 | CN1CCC(c2c(O)cc(O)c3c(=O)cc(-c4ccccc4Cl)oc23)C1CO (stereo unspecified) | 0.787 µM (active)
4 | COc1cc2nc(-c3cc(F)ccc3O)nc(N[C@@H]3CNC[C@H]3C(C)(C)O)c2cc1OC | 8.83 µM (active)
5 | COCCNCc1ccc(-c2cc3nccc(Oc4ccc(NC(=S)NC(=O)Cc5ccc(F)cc5)cc4F)c3s2)nc1 | 12.5 µM (active)
6 | O=Nc1c(-c2c(O)[nH]c3ccccc23)[nH]c2ccccc12 | 14 µM (active)
7 | COc1cc(OC)cc(N(CCNC(C)C)c2ccc3ncc(-c4cnn(C)c4)nc3c2)c1 | 17.6 µM (active)
8 | O=C1NC(=O)/C(=C/c2ccc3nccc(-c4ccncc4)c3c2)S1 | 4.97 µM (active)
9 | CN1C/C=C/CCOc2cccc(c2)-c2ccnc(n2)Nc2cccc(c2)C1 | 0.111 µM (active)
10 | C=C1C(=O)O[C@@H]2[C@H]3O[C@]3(C)CC/C=C(\C)CC[C@@H]12 | 7.01 µM (active)
11 | COc1cc2ncnc(Oc3cccc(NC(=O)Nc4cc(C(C)(C)C(F)(F)F)on4)c3)c2cc1OC | 24.9 µM (active)
12 | C=CC(=O)Nc1cc(Nc2nccc(-c3cn(C)c4ccccc34)n2)c(OC)cc1N(C)CCN(C)C | 24.9 µM (active)
13 | Cc1ccc(Nc2ncc3c(n2)N(C)C(=O)N(c2cc(NC(=O)c4cccc(C(F)(F)F)c4)ccc2C)C3)cn1 | 0.394 µM (active)

same assay, conditions: iHSKM muscle cells + IFN-b, HiBiT or CellTiter-Glo, 24 h; HiBiT; at 45.9 µM (top of the series)

Row | SMILES | activity change, negative = inhibition
14 | Oc1ccc(Nc2nc(-c3ccc(Cl)cc3)cs2)cc1 | -38.1% (inactive)
15 | N#Cc1ccc(-c2c(-c3ncn[nH]3)sc(N3CCOCC3)c2C#N)c(F)c1 | -34.7% (inactive)
16 | Nc1ncnc(Nc2ccc(OCc3ccccc3)c(Cl)c2)c1/C=N/OCCN1CCOCC1 | -8.78% (inactive)
17 | C[C@@H](Nc1cc(F)cc(F)c1)c1cc(C(=O)N(C)C)cc2c(=O)cc(N3CCOCC3)oc12 | -23.5% (inactive)
18 | O=c1c(-n2ccnn2)c[nH]n1-c1cc(N2CCOCC2)ncn1 | -24.7% (inactive)
19 | CNCc1ccc(C)c(NC(=O)c2ccc(Nc3nc(-c4ccccc4)c4ccccc4n3)cc2)c1 | -20% (inactive)
20 | COCc1c(-c2ccc(NC(=O)Nc3cc(C(F)(F)F)ccc3F)c(F)c2)c2c(N)ncnn2c1CN1CCOCC1 | -92% (inactive)

same assay, conditions: iHSKM muscle cells + IFN-b, HiBiT or CellTiter-Glo, 24 h; Viability

Row | SMILES | Potency
21 | COc1cc2nc(-c3cc(F)ccc3O)nc(N[C@@H]3CNC[C@H]3C(C)(C)O)c2cc1OC | 31.3 µM (active)
22 | COCCNCc1ccc(-c2cc3nccc(Oc4ccc(NC(=S)NC(=O)Cc5ccc(F)cc5)cc4F)c3s2)nc1 | 11.1 µM (active)

same assay, conditions: iHSKM muscle cells + IFN-b, HiBiT or CellTiter-Glo, 24 h; Viability; at 45.9 µM (top of the series)

Row | SMILES | activity change, negative = inhibition
23 | C=CC(=O)Nc1cccc(C)c1Nc1ncc2cc(-c3c(Cl)c(OC)cc(OC)c3Cl)ccc2n1 | 1.08% (inactive)
24 | COc1cc(F)ccc1-c1ncnc(Nc2cccc(CS(C)(=N)=O)c2)n1 (stereo unspecified) | -16.3% (inactive)
25 | CN1CCC(c2c(O)cc(O)c3c(=O)cc(-c4ccccc4Cl)oc23)C1CO (stereo unspecified) | -2.93% (inactive)
26 | Oc1ccc(Nc2nc(-c3ccc(Cl)cc3)cs2)cc1 | 7.19% (inactive)
27 | Nc1ncnc(Nc2ccc(OCc3ccccc3)c(Cl)c2)c1/C=N/OCCN1CCOCC1 | 12.2% (inactive)
28 | CN1C/C=C/CCOc2cccc(c2)-c2ccnc(n2)Nc2cccc(c2)C1 | -20% (inactive)
29 | O=c1c(-n2ccnn2)c[nH]n1-c1cc(N2CCOCC2)ncn1 | -14.1% (inactive)
30 | C=C1C(=O)O[C@@H]2[C@H]3O[C@]3(C)CC/C=C(\C)CC[C@@H]12 | 0.032% (inactive)
31 | COc1cc2ncnc(Oc3cccc(NC(=O)Nc4cc(C(C)(C)C(F)(F)F)on4)c3)c2cc1OC | -21.3% (inactive)
